Shown are actives, neighbours in structure and some others; about 1.7% of the full set was active somewhere.
IkB signaling: IkB Signaling. actives 0.04% (n = 110,000). ABC-DLBCL IkBa-CBG/CBR dual luciferase ratio, 4 h; response scale: scaled: untreated 0%, proteasome inhibitor 100%. AID 445, 2006. Potency, µM (series often up to 57.1 µM); active = well fitted curve in the direction sought with a large enough effect in the signal ratio, not every such curve was filed as active; inconclusive = small, poorly fitted or top-dose-only effect, or a change in a side signal; the % refers to the signal ratio;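 note: the direction sought is a rising ratio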
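Luminescence ratio of IκBα-fused green versus native red beetle luciferase in OCI-Ly3 cells, 4 h post-doxycycline with compound; red signal alone, scaled from basal (0%) to zero light (-100%), flagged nonspecific or cytotoxic effects.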
p53ts 39C kill: qHTS Screen for Compounds that Selectively Target Cancer Cells with p53 Mutations: Cytotoxicity of p53ts Cells at the Nonpermissive Temperature; actives 1.5% (n = 130,000); H1299-p53A138V viability at 39C, ATP luminescence, 24 h; Potency, µM (series often up to 46.1 µM), actives largely listed as cytotoxic; AID 902, 2007; note: nearly all actives have a fitted effect of over 55% in size
Peg3 imprint: qHTS Assay for Compounds that Induce Erasure of Genomic Imprints; mouse ES Peg3-LacZ reporter, beta-gal luminescence, 40 h; Potency, µM (highest dose often 60.7 µM), actives largely listed as activators; actives 0.02% (n = 110,000); AID 1948, 2009
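Imprint erasure is scored as LacZ activity from the silenced maternal Peg3 allele in feeder-free female ES cells cultured 40 h with LIF. Luminescence is normalized to in-plate negative controls and fitted to the Hill equation.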
p53ts 32C tox: qHTS Screen for Compounds that Selectively Target Cancer Cells with p53 Mutations: Cytotoxicity of p53ts Cells at the Permissive Temperature; H1299-p53A138V at 32C, ATP luminescence viability, 24 h; Potency, µM (highest dose often 46.1 µM), hits mostly cytotoxic; actives 0.93% (n = 130,000); note: nearly all actives have a fitted effect of over 55% in size
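ATP-content luminescence (ATPlite) read-out after 24 h compound exposure at 32C in H1299-p53A138V cells (600/well). Tested up to 46 uM. Normalized to DMSO (0%) and 100 uM tamoxifen (100% killing); Hill-fit AC50.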
Large screens that a line does not name were inactive. Unless noted, calls come from the whole dose curve; as a rule, active = well fitted curve in the direction sought with a large enough effect; inconclusive = small, poorly fitted or top-dose-only effect, or another doubt; inactive = no such curve, though single readings can be large; an effect the other way counts as inactive or inconclusive.

CC[C@H]1CN2CC[C@@H]1C[C@@H]2[C@H](O)c1ccnc2ccccc12	none (no result: p53ts 39C kill, Peg3 imprint, p53ts 32C tox)
C=CCn1c(O)c(C(C)=NCc2cc(OC)cc(OC)c2)c(=O)[nH]c1=O	p53ts 39C kill inconclusive, p53ts 32C tox 10µM
C=C(C)[C@H]1[C@H]2OC(=O)[C@@H]1[C@]1(O)C[C@H]3O[C@]34C(=O)O[C@H]2[C@]14C	none (no result: p53ts 39C kill, Peg3 imprint, p53ts 32C tox)
CCOc1ccc2nc(NC(=O)c3cccn(Cc4ccc(C)cc4)c3=O)sc2c1	none
C[C@H]1C(=O)O[C@H]2CCN3CC=C(COC(=O)[C@](C)(O)[C@@]1(C)O)[C@H]23	none (no result: p53ts 39C kill, Peg3 imprint, p53ts 32C tox)
[CH3][Hg][Cl]	IkB signaling inconclusive, p53ts 39C kill 16µM
Cc1oc2ccc(O)c(CN3CCCCCC3)c2c1C(=O)Nc1cccc(Cl)c1C	IkB signaling inconclusive, p53ts 39C kill 16µM
C=C[C@@H]1CN2CC[C@H]1C[C@H]2[C@@H](O)c1ccnc2ccccc12	none (no result: p53ts 39C kill, Peg3 imprint, p53ts 32C tox)
CCN1C[C@@]2(C)CC[C@H](O)[C@@]34[C@@H]5C[C@H]6[C@H](O)[C@@H]5[C@](O)(C[C@@H]6OC)[C@H](C[C@@H]23)[C@H]14	none (no result: p53ts 39C kill, Peg3 imprint, p53ts 32C tox)
CC(=O)Oc1c2c(c(CC=C(C)C)c3c1C(=O)C1=CC4CC5C(C)(C)OC(C/C=C(\C)C(=O)O)(C4=O)[C@]15O3)OC(C)(CCC=C(C)C)C=C2 (some centres not stated)	p53ts 39C kill 4µM, p53ts 32C tox 4µM (no result: IkB signaling)
C[C@@H]1CCC/C=C\[C@H]2C[C@H](O)C[C@@H]2[C@H](O)/C=C\C(=O)O1	none (no result: p53ts 39C kill, Peg3 imprint, p53ts 32C tox)
COC(=O)C1CN(C#N)N(c2ccc(Cl)cc2)C12c1ccccc1-c1ccccc12 (configuration not stated)	p53ts 39C kill 11µM, p53ts 32C tox 4µM (no result: IkB signaling, Peg3 imprint)
C[C@@H]1O[C@@H](O[C@H]2C[C@@H](O)[C@]3(CO)[C@@H]4[C@@H](O)C[C@]5(C)[C@H]([C@@H]6COC(=O)C6)CC[C@@]5(O)[C@H]4CC[C@@]3(O)C2)[C@H](O)[C@H](O)[C@@H]1O	p53ts 39C kill inconclusive, p53ts 32C tox inconclusive (no result: Peg3 imprint)
CCCCCCCC/C=C\CCCCCCCC(N)=O	p53ts 39C kill 32µM
Cc1ccccc1Cn1cccc(C(=O)Nc2nc3ccccc3s2)c1=O	p53ts 39C kill 10µM
COC(=O)[C@H](N)CCCN=C(N)N[N+](=O)[O-]	none (no result: Peg3 imprint)
CC(=O)c1cccc(NC(=O)c2cc3c(s2)-c2c(C)cccc2OC3)c1	IkB signaling inconclusive, p53ts 39C kill 5µM, p53ts 32C tox 10µM

Screening data (PubChem BioAssay)
